# According to PubChem BioAssay (NCATS):
# Results filed as inconclusive are left out. Entries that show only a call come without a potency. Calls of active or inactive are those of the source. Calls come from the whole dose curve; as a rule, active = well fitted curve in the direction sought with a large enough effect; inconclusive = small, poorly fitted or top-dose-only effect, or another doubt; inactive = no such curve, though single readings can be large; an effect the other way counts as inactive or inconclusive.
# How the values were obtained:
# [1] = Quantitative High-Throughput drug screen in 47 multiple myeloma cell lines against the NCATS MIPE library collection: FR4_PLB cell viability assay (AID 1918924; note: nearly all actives have a fitted effect of over 35% in size)
# Method in brief: (§1)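 Inhibition of cell viability is measured here. Each line was plated at 500 cells per well, treated with MIPE 4.0 drugs, kept 48 hours at 37C, then assayed for ATP content by CellTiter-Glo luminescence.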
# [2] = Quantitative High-Throughput drug screen in 47 multiple myeloma cell lines against the NCATS MIPE library collection: Delta47_JCRB cell viability assay (AID 1918925; note: nearly all actives have a fitted effect of over 45% in size)
# Method in brief: (§2)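 Luminescent ATP measurement with CellTiter-Glo gives viability, scaled between DMSO-only wells (100%) and media-only wells (0%). Cells, 500 per well, faced library compounds for 48 hours at 37C.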
# [3] = Quantitative High-Throughput drug screen in 47 multiple myeloma cell lines against the NCATS MIPE library collection: EJM_DSMZ cell viability assay (AID 1918926; note: nearly all actives have a fitted effect of over 30% in size)
# Method in brief: as §2
# [4] = Quantitative High-Throughput drug screen in 47 multiple myeloma cell lines against the NCATS MIPE library collection: AMO1_DSMZ cell viability assay (AID 1918927; note: nearly all actives have a fitted effect of over 30% in size)
# Method in brief: as §2
# [5] = Quantitative High-Throughput drug screen in 47 multiple myeloma cell lines against the NCATS MIPE library collection: ARP1_JJKsccF8 cell viability assay (AID 1918928; note: nearly all actives have a fitted effect of over 40% in size)
# Method in brief: (§3)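 Luminescence from CellTiter-Glo, taken after 5 min at room temperature, reports cellular ATP as viability. Cells (500 per well) had been treated 48 h at 37 °C with MIPE 4.0 compounds, scaled between DMSO and medium-only controls.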
# [6] = Quantitative High-Throughput drug screen in 47 multiple myeloma cell lines against the NCATS MIPE library collection: ARD_JJKsccE7 cell viability assay (AID 1918929)
# Method in brief: as §2
# [7] = Quantitative High-Throughput drug screen in 47 multiple myeloma cell lines against the NCATS MIPE library collection: Karpas620_DSMZ cell viability assay (AID 1918959); note: nearly all actives have a fitted effect of over 30% in size
# Method in brief: as §1
# [8] = Quantitative High-Throughput drug screen in 47 multiple myeloma cell lines against the NCATS MIPE library collection: KMM1_JCRB cell viability assay (AID 1918960); note: nearly all actives have a fitted effect of over 30% in size
# Method in brief: as §3
# [9] = Quantitative High-Throughput drug screen in 47 multiple myeloma cell lines against the NCATS MIPE library collection: KHM11_PLB cell viability assay (AID 1918962); note: nearly all actives have a fitted effect of over 35% in size
# Method in brief: as §1
# [10] = Quantitative High-Throughput drug screen in 47 multiple myeloma cell lines against the NCATS MIPE library collection: JIM3_ECACC cell viability assay (AID 1918963; note: nearly all actives have a fitted effect of over 35% in size)
# Method in brief: as §1
# [11] = Quantitative High-Throughput drug screen in 47 multiple myeloma cell lines against the NCATS MIPE library collection: INA6_PLB cell viability assay (AID 1918965; note: nearly all actives have a fitted effect of over 55% in size)
# Method in brief: (§4)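 qHTS of the MIPE 4.0 collection: 500 myeloma cells/well, 48 h drug exposure at 37C in 5% CO2, then CellTiter-Glo for 5 min at room temperature before luminescence reading.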
# [12] = Quantitative High-Throughput drug screen in 47 multiple myeloma cell lines against the NCATS MIPE library collection: Karpas25_ECACC cell viability assay (AID 1918968; note: nearly all actives have a fitted effect of over 35% in size)
# Method in brief: as §2
# [13] = Quantitative High-Throughput drug screen in 47 multiple myeloma cell lines against the NCATS MIPE library collection: KMS27_JCRB cell viability assay (AID 1918970); settings: KMS27 myeloma cells, CellTiter-Glo ATP viability, 48 h; viability (% of DMSO): at 45.8 µM (top of the series); note: nearly all actives have a fitted effect of over 30% in size
# Method in brief: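 CellTiter-Glo luminescence after 48 h drug exposure at 37 °C; 500 cells/well, 1536-well format, pin-tool compound addition; DMSO = 100%, media-only = 0% viability.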
# [14] = Quantitative High-Throughput drug screen in 47 multiple myeloma cell lines against the NCATS MIPE library collection: KMS12BM_JCRB cell viability assay (AID 1918971); note: nearly all actives have a fitted effect of over 35% in size
# Method in brief: as §2
# [15] = Quantitative High-Throughput drug screen in 47 multiple myeloma cell lines against the NCATS MIPE library collection: KMS12PE_JCRB cell viability assay (AID 1918972); note: nearly all actives have a fitted effect of over 30% in size
# Method in brief: as §4
# [16] = Quantitative High-Throughput drug screen in 47 multiple myeloma cell lines against the NCATS MIPE library collection: JJN3_DSMZ cell viability assay (AID 1918966; note: nearly all actives have a fitted effect of over 50% in size)
# Method in brief: as §2
# [17] = Quantitative High-Throughput drug screen in 47 multiple myeloma cell lines against the NCATS MIPE library collection: H1112_PLB cell viability assay (AID 1918967; note: nearly all actives have a fitted effect of over 30% in size)
# Method in brief: as §2
# [18] = Quantitative High-Throughput drug screen in 47 multiple myeloma cell lines against the NCATS MIPE library collection: KMS20_JCRB cell viability assay (AID 1918973); note: nearly all actives have a fitted effect of over 45% in size
# Method in brief: as §2
# [19] = Quantitative High-Throughput drug screen in 47 multiple myeloma cell lines against the NCATS MIPE library collection: JIM1_ECACC cell viability assay (AID 1918964)
# Method in brief: as §2
# [20] = Quantitative High-Throughput drug screen in 47 multiple myeloma cell lines against the NCATS MIPE library collection: Karpas417_ECACC cell viability assay (AID 1918961); settings: Karpas417 myeloma viability, CellTiter-Glo ATP luminescence, 48 h; viability (% of DMSO): at 45.8 µM (top of the series)
# Method in brief: as §4
# Potency is the fitted concentration of half-maximal effect.
SMILES,Potency [1],Potency [2],Potency [3],Potency [4],Potency [5],Potency [6],Potency [7],Potency [8],Potency [9],Potency [10],Potency [11],Potency [12],Potency [13],Potency [14],Potency [15],Potency [16],Potency [17],Potency [18],Potency [19],Potency [20]
CNC1[C@H](O)C(O[C@@H]2C(O)C(O[C@H]3O[C@H]([C@@H](C)NC)CC[C@H]3N)[C@@H](N)C[C@H]2N)OC[C@]1(C)O (stereo partly specified),inactive,inactive,inactive,inactive,inactive,inactive,inactive,inactive,inactive,inactive,inactive,inactive,inactive,inactive,inactive,–,–,–,–,–
CC=C1C2C=C(C)CC1(N)c1ccc(=O)[nH]c1C2 (stereo unspecified),inactive,inactive,inactive,inactive,–,inactive,inactive,inactive,inactive,inactive,–,inactive,inactive,–,inactive,inactive,inactive,inactive,–,–
CCCCC(F)(F)[C@@]1(O)CC[C@H]2[C@H](CC(=O)[C@@H]2CCCCCCC(=O)O)O1,inactive,inactive,inactive,inactive,inactive,inactive,inactive,inactive,inactive,inactive,inactive,–,–,–,inactive,–,inactive,–,–,–
CCN(CC)CCCCNc1nc2cc(Cl)c(Cl)cc2nc1-c1ccc(-c2cccs2)s1,10.5 µM (active),7.43 µM (active),11.8 µM (active),6.62 µM (active),–,8.33 µM (active),9.35 µM (active),9.35 µM (active),10.5 µM (active),8.33 µM (active),4.69 µM (active),8.33 µM (active),8.33 µM (active),16.6 µM (active),6.62 µM (active),23.5 µM (active),7.43 µM (active),–,9.35 µM (active),–
Cc1[nH]c(C=C2C(=O)Nc3ccc(S(=O)(=O)N(C)c4cccc(Cl)c4)cc32)c(C)c1C(=O)N1CCN(C)CC1,26.4 µM (active),14.8 µM (active),23.5 µM (active),5.9 µM (active),23.5 µM (active),6.62 µM (active),9.35 µM (active),6.62 µM (active),18.7 µM (active),20.9 µM (active),11.8 µM (active),7.43 µM (active),5.9 µM (active),–,7.43 µM (active),20.9 µM (active),–,5.26 µM (active),9.35 µM (active),3.72 µM (active)
COc1ccc(-c2cc3nccn3c(Nc3ncccc3C(N)=O)n2)cc1OC,3.32 µM (active),0.833 µM (active),4.69 µM (active),0.469 µM (active),4.69 µM (active),–,inactive,–,0.833 µM (active),1.05 µM (active),0.187 µM (active),1.48 µM (active),–,–,–,–,5.9 µM (active),–,0.372 µM (active),0.166 µM (active)
CN1C(=O)C(Cc2c[nH]c3ccccc23)NC1=S (stereo unspecified),inactive,inactive,inactive,inactive,inactive,–,inactive,inactive,–,inactive,–,13.2 µM (active),inactive,13.2 µM (active),–,inactive,inactive,inactive,–,–
CCC(C)SSc1ncc[nH]1 (stereo unspecified),16.6 µM (active),10.5 µM (active),13.2 µM (active),9.35 µM (active),9.35 µM (active),5.26 µM (active),4.69 µM (active),3.32 µM (active),13.2 µM (active),14.8 µM (active),4.69 µM (active),4.18 µM (active),10.5 µM (active),13.2 µM (active),9.35 µM (active),4.69 µM (active),5.26 µM (active),5.26 µM (active),5.9 µM (active),2.35 µM (active)
CC1(C)C(N(O)C(=O)Nc2ccc(Cl)cc2)N(c2ccc(Cl)cc2)C(=O)N1CC(=O)NN=CC=Cc1ccc([N+](=O)[O-])o1 (stereo unspecified),13.2 µM (active),7.43 µM (active),16.6 µM (active),inactive,7.43 µM (active),–,inactive,inactive,11.8 µM (active),14.8 µM (active),7.43 µM (active),8.33 µM (active),inactive,8.33 µM (active),inactive,4.18 µM (active),–,–,–,–
CC[C@H](C)C(=O)O[C@H]1C[C@H](O)C=C2C=C[C@H](C)[C@H](CC[C@@H](O)C[C@@H](O)CC(=O)O)[C@H]21,inactive,inactive,inactive,inactive,inactive,–,inactive,inactive,inactive,inactive,–,inactive,–,inactive,inactive,inactive,–,inactive,inactive,–
CC1(C)OC2CC3C4CC(F)C5=CC(=O)C=CC5(C)C4C(O)CC3(C)[C@]2(C(=O)CO)O1 (stereo partly specified),inactive,inactive,inactive,inactive,0.0209 µM (active),0.0187 µM (active),inactive,0.0235 µM (active),–,inactive,inactive,0.0833 µM (active),inactive,–,–,inactive,inactive,–,–,–
N#CC(c1ccnc(NCCc2cccnc2)n1)c1nc2ccccc2s1 (stereo unspecified),20.9 µM (active),11.8 µM (active),18.7 µM (active),6.62 µM (active),18.7 µM (active),6.62 µM (active),9.35 µM (active),4.69 µM (active),11.8 µM (active),16.6 µM (active),3.72 µM (active),7.43 µM (active),7.43 µM (active),–,4.18 µM (active),10.5 µM (active),18.7 µM (active),14.8 µM (active),5.9 µM (active),–
CN1c2ccccc2C(=O)N2CCc3c([nH]c4ccccc34)C21 (stereo unspecified),inactive,26.4 µM (active),inactive,inactive,–,inactive,inactive,inactive,–,23.5 µM (active),–,23.5 µM (active),inactive,–,inactive,–,–,–,inactive,–
O=C(CO)N1CCC(c2[nH]nc(-c3ccc(Cl)cc3)c2-c2ccncn2)CC1,inactive,inactive,inactive,inactive,inactive,–,inactive,inactive,–,inactive,11.8 µM (active),inactive,inactive,0.935 µM (active),inactive,1.66 µM (active),inactive,–,inactive,–
COc1cc(CNC(=O)CCCCC=CC(C)C)ccc1O,inactive,inactive,10.5 µM (active),inactive,inactive,inactive,inactive,inactive,inactive,inactive,–,inactive,–,inactive,inactive,–,inactive,–,–,–
CN1CCN2c3ncccc3Cc3ccccc3C2C1 (stereo unspecified),inactive,inactive,inactive,inactive,inactive,inactive,inactive,inactive,inactive,inactive,–,–,1.05 µM (active),–,inactive,–,–,inactive,–,–
CCCCC[C@H](O)C=C[C@H]1[C@H](O)CC(=O)[C@H]1CCCCCCC(=O)O,inactive,inactive,inactive,inactive,23.5 µM (active),inactive,inactive,inactive,–,–,–,23.5 µM (active),inactive,–,inactive,7.43 µM (active),inactive,–,inactive,–
C[C@@H](O)[C@H]1C(=O)N2C(C(=O)OCOC(=O)C(C)(C)C)=C(SC3CN(C4=NCCS4)C3)[C@H](C)[C@H]12,inactive,inactive,inactive,inactive,inactive,inactive,inactive,–,inactive,inactive,–,–,–,inactive,–,16.6 µM (active),inactive,–,inactive,–
CC(C)=CCCC(C)=CCCC(C)=CCCC(C)=CCCC(C)=CCCC(C)=CCCC(C)=CCCC(C)=CCCC(C)=CCO,inactive,inactive,inactive,inactive,inactive,inactive,inactive,inactive,–,inactive,inactive,inactive,inactive,inactive,inactive,–,inactive,–,inactive,–
CC(C)CN(C[C@@H](O)[C@H](Cc1ccccc1)NC(=O)O[C@H]1CO[C@H]2OCC[C@H]21)S(=O)(=O)c1ccc(N)cc1,inactive,1.48 µM (active),5.9 µM (active),inactive,–,inactive,inactive,inactive,–,13.2 µM (active),–,3.72 µM (active),–,20.9 µM (active),inactive,23.5 µM (active),2.09 µM (active),2.96 µM (active),inactive,–
O=C1C(CCC(O)c2ccc(F)cc2)C(c2ccc(O)cc2)N1c1ccc(F)cc1 (stereo unspecified),inactive,inactive,inactive,inactive,inactive,–,inactive,–,–,–,inactive,inactive,–,inactive,20.9 µM (active),–,inactive,–,inactive,–
C[C@@H]1O[C@@H](O[C@H]2CC[C@@]3(C)[C@H](CC[C@@H]4[C@H]3C[C@@H](O)[C@]3(C)[C@@H](C5=CC(=O)OC5)CC[C@]43O)C2)C[C@H](O)[C@@H]1O[C@H]1C[C@H](O)[C@H](O[C@H]2C[C@H](O)[C@@H](O)[C@@H](C)O2)[C@H](C)O1 (stereo in doubt),0.0762 µM (active),0.241 µM (active),0.27 µM (active),0.0679 µM (active),0.171 µM (active),0.121 µM (active),0.171 µM (active),0.0762 µM (active),0.152 µM (active),0.191 µM (active),0.171 µM (active),0.241 µM (active),0.0959 µM (active),0.215 µM (active),0.054 µM (active),0.34 µM (active),–,0.27 µM (active),0.0679 µM (active),0.152 µM (active)
